The sample as a whole holds a higher share of the strongest signals than the screen did.
Tests used:
Assay in all cases: glycan array binding signal (z-score within array); higher = stronger binding
Conditions in all cases: glycan notation: IUPAC condensed, linker removed
[1] = target: GlcNAc(b1-3)Gal(b1-4)GlcNAc(b1-6)[GlcNAc(b1-3)]Gal(b1-4)GlcNAc
Method in brief: (§1)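 Columns mapping to the same glycan were averaged after glycan names were converted to IUPAC-condensed notation. The data come from 3228 arrays in the Consortium for Functional Glycomics database, limited to those with an available protein sequence. Binding is reported as a within-array Z-score averaged across arrays of one protein sequence and across linkers.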

[2] = target: GlcNAc(b1-3)Man
Method in brief: as §1

[3] = target: GlcNAc(b1-4)GlcNAc(b1-4)GlcNAc(b1-4)GlcNAc(b1-4)GlcNAc(b1-4)GlcNAc
Method in brief: as §1

[4] = target: GlcNAc6S(b1-3)Gal(b1-4)GlcNAc
Method in brief: as §1

[5] = target: Kdn(a2-6)Gal(b1-4)GlcNAc
Method in brief: as §1

[6] = target: Man(a1-3)[Man(a1-6)]Man(a1-6)[Man(a1-3)]Man
Method in brief: as §1

[7] = target: Man(b1-4)GlcNAc
Method in brief: as §1

[8] = target: Neu5Ac(a2-3)Gal(b1-3)GalNAc(b1-4)[Neu5Ac(a2-3)]Gal(b1-4)Glc
Method in brief: as §1

[9] = target: Neu5Ac(a2-3)Gal(b1-3)GlcNAc(b1-2)Man(a1-3)[Neu5Ac(a2-3)Gal(b1-3)GlcNAc(b1-2)Man(a1-6)]Man(b1-4)GlcNAc(b1-4)GlcNAc
Method in brief: as §1

[10] = target: Neu5Ac(a2-3)Gal(b1-4)GlcNAc(b1-2)[Neu5Ac(a2-3)Gal(b1-4)GlcNAc(b1-6)]Man(a1-6)[Neu5Ac(a2-3)Gal(b1-4)GlcNAc(b1-2)Man(a1-3)]Man(b1-4)GlcNAc(b1-4)GlcNAc
Method in brief: as §1

[11] = target: Neu5Ac(a2-3)Gal(b1-4)GlcNAc(b1-3)Gal(b1-4)GlcNAc(b1-3)Gal(b1-4)GlcNAc
Method in brief: as §1

[12] = target: Neu5Ac(a2-3)Gal(b1-4)GlcNAc(b1-3)Gal(b1-4)GlcNAc(b1-3)[Neu5Ac(a2-3)Gal(b1-4)GlcNAc(b1-3)Gal(b1-4)GlcNAc(b1-6)]GalNAc
Method in brief: as §1

[13] = target: Neu5Ac(a2-3)Gal(b1-4)GlcNAc(b1-6)GalNAc
Method in brief: as §1

[14] = target: Neu5Ac(a2-6)Gal(b1-4)GlcNAc(b1-2)Man(a1-3)[Neu5Ac(a2-6)Gal(b1-4)GlcNAc(b1-2)Man(a1-6)]Man(b1-4)GlcNAc(b1-4)GlcNAc
Method in brief: as §1

[15] = target: Neu5Ac(a2-6)Gal(b1-4)GlcNAc(b1-2)[Neu5Ac(a2-6)Gal(b1-4)GlcNAc(b1-4)]Man(a1-3)[GlcNAc(b1-4)][Neu5Ac(a2-6)Gal(b1-4)GlcNAc(b1-2)[Neu5Ac(a2-6)Gal(b1-4)GlcNAc(b1-6)]Man(a1-6)]Man(b1-4)GlcNAc(b1-4)GlcNAc
Method in brief: as §1

[16] = target: Neu5Ac(a2-6)Gal(b1-4)GlcNAc(b1-6)GalNAc
Method in brief: as §1

[17] = target: Neu5Ac(a2-6)Gal(b1-4)GlcNAc(b1-6)[Gal(b1-3)GlcNAc(b1-3)]Gal(b1-4)Glc
Method in brief: as §1

[18] = target: Neu5Ac(a2-6)GalNAc(b1-4)GlcNAc6S
Method in brief: as §1

[19] = target: Neu5Ac(a2-8)Neu5Ac(a2-8)Neu5Ac
Method in brief: as §1

[20] = target: Neu5Gc(a2-3)Gal(b1-3)[Fuc(a1-4)]GlcNAc
Method in brief: as §1

[21] = target: Neu5Gc(b2-6)Gal(b1-4)GlcNAc
Method in brief: as §1

B1: CvGal2 (Crassostrea virginica) (protein)
chain: MGSSHHHHHHSSGLVPRGSHMRIREAGKRKDTTKVYQIPDGLFPGQQVMLRGRVPWGSKSFSINFSATPRMGEGDILFHLNPRPSEGVCIRNALLNGSWGAEEKWQPYFPFDDGRSFSVKIEVTNDAFRTFVNGRPFVDFLHRTDFRAGKYLTLREGAEYYDVIFQSKPNIPLTTAIHNGMRIGKTIRIRGMCTAQDGFAINFNDNRNNIYFHFNARPAQRTVVRNSYFGSWGNEETAISKEFPFYPFLYFYASFVCMEDKFAVYVNDEHFIDFAHRGNPNNISVLQIKGSVNVLDTECLEPMGEDAMTEVDSGLENGDLFVLNGLMTERGKTFAVNFLNGFTENDDIALHFNPRKSTGEVVLNSRYGGAWQSEEKVALPGVFWSNRPLQVKVETKRNKFKIYVNGVDLAKYKIRGNVEDVHAVQVKGDVFLLETLLLKRLMKPVWERLTGGIRPGTWVTLQGTPKKNWQQFVVNFALDDTLDGDIAFHFNVRRGARQVVRNHRQSGAWGREETVTPFFAFDSEATFEIVFFVKEEKFLIYFNGKLFFEFVHRVPVERITHIYMDGDCNFYEPEVVI
In the case of B1, the “glycan array binding signal (z-score)” value [1] is reported as -0.345, the “glycan array binding signal (z-score)” value [2] is reported as -0.33 and the “glycan array binding signal (z-score)” value [3] is reported as -0.345. For the same binder, the “glycan array binding signal (z-score)” value [4] was -0.328, the “glycan array binding signal (z-score)” value [5] was -0.329 and the “glycan array binding signal (z-score)” value [6] was -0.325. For the same binder, the “glycan array binding signal (z-score)” value [7] was -0.333, the “glycan array binding signal (z-score)” value [8] was -0.328 and the “glycan array binding signal (z-score)” value [9] was -0.338. For the same binder, the “glycan array binding signal (z-score)” value [10] was -0.325, the “glycan array binding signal (z-score)” value [11] was -0.337 and the “glycan array binding signal (z-score)” value [12] was -0.323. For the same binder, the “glycan array binding signal (z-score)” value [13] was -0.339, the “glycan array binding signal (z-score)” value [14] was -0.305 and the “glycan array binding signal (z-score)” value [15] was -0.336. For the same binder, the “glycan array binding signal (z-score)” value [16] was -0.339, the “glycan array binding signal (z-score)” value [17] was -0.133 and the “glycan array binding signal (z-score)” value [18] was -0.331. For the same binder, the “glycan array binding signal (z-score)” value [19] was -0.335, the “glycan array binding signal (z-score)” value [20] was -0.338 and the “glycan array binding signal (z-score)” value [21] was -0.336.

Source: the supplement of paper PMC8728848
